In PubChem BioAssay AID1069 (NMMLSC, 2008):
The source made the active and inactive calls.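 How the source made its calls: active means high combined rank on largest and smallest cell-count-weighted shift across three tests, rank score above 45, floors 50 and 25 (some results past the limit were not filed as active); inactive means the rest.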

Assay: activators of LNCaP cell differentiation, retest, confirmation, side scatter shift, flow cytometry (AID 1069);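 further: LNCaP human prostate cancer cells in low-serum medium with charcoal-stripped FBS; percent of cells with raised granularity gated so DMSO controls show 10%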
Conditions: 4 d, stronger effect = higher value

Row | SMILES | side scatter shift (at 100 µM) | side scatter shift (side scatter shift, at 10 µM) [%]
1 | Cn1c(=O)cc(SCC(=O)NCCCN2CCN(c3ccccc3F)CC2)c2ccccc21 | 70.5% (active) | 12.8
2 | O=C(CN1CCC(n2nnc3cc(F)ccc32)CC1)Nc1ccc2c(c1)CCC2 | 6.2% (inactive) | 1.9
3 | COc1ccc(N2CCN(CCCNC(=O)CCCn3c(=O)[nH]c4ccsc4c3=O)CC2)cc1 | 7.7% (inactive) | 20.6
4 | COc1ccc(Cl)cc1N1CCN(CCNC(=O)Nc2ccccc2C)CC1 | 16.7% (inactive) | 3.25
5 | Cc1cc(C)c2c(=O)n(CC(=O)NCCCN3CCN(c4ccccc4F)CC3)sc2n1 | 20% (inactive) | 6.8
6 | Cc1ccccc1-c1nc(CN2CCC(C(=O)NCC3CCCO3)CC2)c(C)o1 (stereo not drawn) | 22.5% (inactive) | 7.1
7 | Cc1nc2ncnn2c(C)c1CCC(=O)NCCCN1CCN(c2cccc(Cl)c2)CC1 | 37.9% (inactive) | 8.55
8 | Cc1cc(C)n2nnnc2c1C#N | 3.9% (inactive) | 6.4
9 | O=C(Cn1cnc2ccccc2c1=O)NCCC(=O)N1CCN(c2ccccc2)CC1 | 17.1% (inactive) | 4
10 | Nc1ccc(-n2ccnc2)cc1 | 37.6% (inactive) | 7.5
11 | COc1ccc(N2CCN(c3oc(COc4ccccc4Cl)nc3C#N)CC2)cc1 | 24.8% (inactive) | 9.2
12 | CCN1CCN(CCNC(=O)C2CCN(Cc3nc(-c4ccc(Cl)cc4)oc3C)CC2)CC1 | 44.7% (active) | 28.8
13 | CCN(CC)CC(=O)Nc1ccc(-c2nc3cc(NC(=O)CN(CC)CC)ccc3o2)cc1 | 0% (active) | 42
14 | Cc1ccc(C)c(N2CCN(CCCNC(=O)Cn3cc4c(n3)CCCCC4)CC2)c1 | 0% (inactive) | 7.55
